Experimental data from PubChem BioAssay.

Legend:
[1] = tested on: Human papillomavirus type 1a protein E7 (residues 44-93); assay: HPV1a E7 fragment binders on microarrays, primary screen, biochemical, small-molecule microarray, residues 44-93, 635 nm fluorescence (AID 1108); details: small-molecule microarray binding, fluorescence 635 nm; higher = more signal;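 further: E7 fragment applied at 1 µg/mL in TBST for 1 h at 4 C; score combines spot fluorescence with its signal to noise ratio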
[2] = modulators of HCV replicon luciferase signal, primary screen, HCV replication inhibitor project, Huh7 cells, luciferase reporter (AID 1109); details: 48 h, higher = more signal;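 further: huh7 hepatoma cells harbouring a luciferase neomycin HCV replicon reporter; luciferase luminescence as measure of HCV replicon replication; test concentration not given here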
[3] = target: Left-right determination factor 2 (Homo sapiens) (UniProt O00292); assay: LEFTY2 binders on small-molecule microarrays, primary screen, biochemical, small-molecule microarray, 635 nm fluorescence scan (AID 1110); details: LEFTY2 binding, higher = more signal
[4] = target: Calmodulin-1 (Homo sapiens) (UniProt P0DP23); assay: CALM1 binders on microarrays, EGTA buffer, profiling panel, biochemical, small-molecule microarray, Cy5-labelled CALM1 (AID 1111); details: Cy5-CALM1 binding fluorescence, higher = more signal;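 further: labelled calmodulin applied in Tris saline Tween buffer holding calcium plus EGTA and DTT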
[5] = target: Calmodulin-1 (Homo sapiens) (UniProt P0DP23); assay: calcium-bound CALM1 binders on microarrays, profiling panel, artefact control for SMM control-protein annotation, biochemical, small-molecule microarray, Cy5-labelled CALM1, plus calcium (AID 1112); details: Cy5-CALM1 binding fluorescence, higher = more signal;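 further: score merges spot fluorescence with signal to noise from triplicate slides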
[6] = small-molecule microarray binders of probe aWnt5a, primary screen, biochemical, biotinylated probe, 635/667 nm fluorescence (AID 1113); details: higher = more signal;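 further: score merges 667 nm fluorescence intensity with signal-to-noise per printed feature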
[7] = small-molecule microarray binders of probe aShh, primary screen, biochemical, biotinylated probe, 635/667 nm fluorescence (AID 1114); details: higher = more signal;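 further: probe is biotin-labelled aShh protein from a stem cell growth factor screen; measures binding of labelled protein to compounds printed on the slide; score merges feature fluorescence at 667 nm with signal-to-noise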
[8] = small-molecule microarray binders of probe aNog, primary screen, biochemical, biotinylated probe, 635/667 nm fluorescence (AID 1115); details: higher = more signal;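 further: probe is biotinylated aNog protein used at 0.15 µg/mL for 1 h at 4 C; z-score combines 667 nm fluorescence of each spot with its signal to noise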
[9] = target: Torsin-1A-interacting protein 1 (Homo sapiens) (UniProt Q5JTV8); assay: LAP1 binders from COS7 cell lysate, primary screen, small-molecule microarray, 635/667 nm fluorescence (AID 1116); details: COS7-hLAP1 lysate binding, 635 nm fluorescence, higher = more signal
[10] = target: Alpha-bungarotoxin (Bungarus multicinctus) (UniProt P60615); assay: alpha-bungarotoxin binders on microarray, profiling panel, artefact control for SMM control protein annotation, biochemical, small-molecule microarray, Alexa647 label, 635/667 nm fluorescence (AID 1117); details: alpha-BTX-A647 binding fluorescence, higher = more signal
Chain of Alpha-bungarotoxin (Bungarus multicinctus) (P60615 whole entry, looked up): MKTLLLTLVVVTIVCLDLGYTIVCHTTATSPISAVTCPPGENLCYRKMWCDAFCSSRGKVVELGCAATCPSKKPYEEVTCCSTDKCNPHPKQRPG

Chain of Left-right determination factor 2 (Homo sapiens) (O00292 whole entry, looked up): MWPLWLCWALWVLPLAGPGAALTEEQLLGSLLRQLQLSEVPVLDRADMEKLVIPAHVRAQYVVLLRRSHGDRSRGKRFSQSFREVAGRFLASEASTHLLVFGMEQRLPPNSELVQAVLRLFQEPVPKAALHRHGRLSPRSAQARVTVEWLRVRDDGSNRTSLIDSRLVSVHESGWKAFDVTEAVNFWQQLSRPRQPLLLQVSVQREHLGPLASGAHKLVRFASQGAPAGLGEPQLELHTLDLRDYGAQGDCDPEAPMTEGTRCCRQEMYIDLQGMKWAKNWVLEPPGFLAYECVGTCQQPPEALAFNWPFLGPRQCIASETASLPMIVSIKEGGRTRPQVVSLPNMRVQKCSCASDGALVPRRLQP
Chain of Torsin-1A-interacting protein 1 (Homo sapiens) (Q5JTV8 whole entry, looked up): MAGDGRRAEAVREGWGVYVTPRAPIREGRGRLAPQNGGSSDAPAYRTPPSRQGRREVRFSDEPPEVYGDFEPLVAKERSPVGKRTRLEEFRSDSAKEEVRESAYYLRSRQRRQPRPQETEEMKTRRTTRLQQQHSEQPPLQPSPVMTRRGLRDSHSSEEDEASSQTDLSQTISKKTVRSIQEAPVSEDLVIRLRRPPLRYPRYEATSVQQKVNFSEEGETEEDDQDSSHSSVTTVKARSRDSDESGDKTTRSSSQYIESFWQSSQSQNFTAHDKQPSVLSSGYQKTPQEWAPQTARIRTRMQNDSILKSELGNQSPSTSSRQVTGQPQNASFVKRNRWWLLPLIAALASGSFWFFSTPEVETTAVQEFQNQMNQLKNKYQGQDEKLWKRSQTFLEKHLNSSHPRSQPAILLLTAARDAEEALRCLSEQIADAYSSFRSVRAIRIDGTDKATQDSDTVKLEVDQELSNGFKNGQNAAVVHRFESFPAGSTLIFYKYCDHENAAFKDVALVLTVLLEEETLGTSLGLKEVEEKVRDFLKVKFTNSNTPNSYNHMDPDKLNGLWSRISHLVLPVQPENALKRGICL

Structure (SMILES) | composite z-score [1] | z-score [2] | composite z-score [3] | composite z-score [4] | composite z-score [5] | composite z-score [6] | composite z-score [7] | composite z-score [8] | composite z-score [9] | composite z-score [10]
C=CCOC(=O)[C@H]1[C@@H]2C(=O)O[C@@H](c3ccccc3)[C@@H](c3ccccc3)N2[C@@H](c2ccc(OCCOC(=O)[C@H]3C[C@H]4C(=O)N[C@@H](Cc5ccccc5)C(=O)N4[C@H]3c3ccc(O)cc3)cc2)[C@]12C(=O)Nc1ccc(I)cc12 | 1.39 | -1.41 | 0.537 | 0.43 | 0.0144 | 0.0169 | -0.333 | -0.174 | 0.791 | 0.897
CC=CC(O)C1C=CC2C(=O)N(C)C(=O)C2N1N1CCCCC1 (stereo not given) | 1.15 | 0.121 | 0.364 | 1.41 | 0.127 | 0.0559 | -0.151 | -0.39 | 0.923 | 1.1
[N-]=[N+]=NCc1ccccc1C[C@@]1(C(=O)N2CCCCC2)N=C(c2ccc(OCCCO)cc2)O[C@@H]1c1ccccc1N=[N+]=[N-] | 1.37 | -1.04 | -0.0573 | 1.43 | 0.795 | -0.392 | -0.284 | -0.919 | 0.209 | 0.809
C=C(C(=O)CC[C@H](OC(=O)c1cccnc1)c1ccc(CO)o1)C(C)C | 0.362 | -1.43 | 0.584 | 0.627 | -0.316 | 0.0973 | 0.39 | 0.013 | 1.18 | 1.19
COc1ccc([Si](C)(C)[C@@H]2[C@@H](CCO)O[C@]3(C(=O)N(Cc4cccc(N5C(=O)c6cccc7cccc5c67)c4)c4ccccc43)[C@H]2C)cc1 | 1.21 | -4.47 | -0.385 | 0.831 | 0.978 | -0.0758 | 0.0815 | 0.0601 | 0.0561 | 0.578
COCCOC(=O)N1C(=O)[C@@]2(c3cc(C#CC4=CCCCC4)ccc31)[C@H](c1ccc(O)cc1)N1[C@H](c3ccccc3)[C@H](c3ccccc3)OC(=O)[C@H]1[C@@H]2C(=O)Nc1nc2ccccc2s1 | 0.909 | -0.598 | 0.494 | 1.81 | 0.0702 | -0.0654 | -0.066 | -0.482 | 1.12 | 1.21
O=C(CCCCCCC(=O)Nc1ccccc1)N/N=C/c1ccccc1 | -0.162 | -0.529 | 0.229 | -0.507 | -0.491 | -0.18 | 0.0224 | -0.216 | 0.255 | -0.454
CN(C)CCCCNC(=O)[C@H]1C[C@H]2C(=O)N[C@@H](CCCCN(C)C)C(=O)N2[C@H]1c1cccc(OCCO)c1 | 1.41 | 0.057 | 1.17 | 0.477 | -0.167 | -0.036 | -0.203 | 0.0721 | 0.752 | 0.701
COc1ccc([Si](C)(C)[C@H]2[C@H](CCO)O[C@@]3(C(=O)N(Cc4cccc(N5CCCCC5=O)c4)c4ccccc43)[C@@H]2C)cc1 | 1.25 | -5.07 | 1 | 0.557 | 0.388 | -0.0919 | 0.149 | 0.304 | 0.753 | 1.22
Cc1c(NC(=O)/C(C#N)=C/C=C/c2ccc(N(C)C)cc2)c(=O)n(-c2ccccc2)n1C | 0.55 | -0.754 | 0.431 | 0.824 | -0.224 | 0.19 | 0.173 | 0.432 | 1.69 | 1.04
C=C(/C(=C/C[C@@H](OC(=O)c1ccncc1)c1ccccc1OCCO)c1cc(C(=O)OC)ccc1OC)C(C)C | 1.36 | -2 | 0.788 | 0.455 | -0.366 | -0.012 | 0.3 | -0.025 | 0.568 | 0.255
C=CC[C@]1(C(=O)N(C)C)N=C(c2ccc(OCCCO)cc2)O[C@H]1c1ccccc1N=[N+]=[N-] | 1.4 | -0.277 | -0.406 | 2.27 | 0.116 | 0.0559 | 0.158 | -0.0009 | 0.959 | 2.03
COc1ccc([Si](C)(C)[C@@H]2[C@@H](CCO)O[C@]3(C(=O)N(Cc4cccc(N5C(=O)c6ccccc6Oc6ccccc65)c4)c4ccccc43)[C@H]2C)cc1 | 0.405 | -4.56 | -0.704 | 0.949 | 0.646 | -0.208 | -0.221 | -0.0641 | 0.0437 | -0.115
COc1cc(CO)cc(I)c1O[C@H]1C=C(C(=O)NCCO)C[C@@H](N(Cc2ccc(F)cc2)C(=O)C2CCCO2)[C@@H]1O (stereo not given in full) | -0.284 | 0.561 | 0.407 | -0.0131 | -0.402 | -0.124 | -0.338 | -0.0312 | -0.0829 | 0.988
CCOC(=O)C[C@H]1[C@H](OC(=O)c2ccc(-c3ccccc3)cc2)[C@@H](NC(=O)c2ccc3ccccc3c2)c2cc(OCCCO)ccc2N1C(=O)c1ccc2ccccc2n1 | 1.18 | -1.07 | 0.249 | 1.31 | 0.593 | -0.0445 | -0.112 | -0.324 | 0.639 | 0.0804
CCCc1cccc(=O)o1 | 0.364 | -0.672 | 0.427 | 0.0369 | -0.116 | 0.0037 | 0.0723 | 0.0638 | 0.898 | 0.696
CCN(CC)c1ccc(N2CC=CC34O[C@@H]5/C=C\CCC(C)OC(=O)C5[C@H]3C(=O)N(CCO)[C@@H]4C2=O)cc1 (stereo not given in full) | 1.14 | -1.35 | -1.05 | -0.653 | -0.897 | -0.148 | 0.147 | -0.0503 | 2.67 | -0.699

Structure (SMILES) | composite z-score [1] | z-score [2] | composite z-score [3] | composite z-score [4] | composite z-score [5] | composite z-score [6] | composite z-score [7] | composite z-score [8] | composite z-score [9] | composite z-score [10]
NC(=O)NCC#Cc1ccc2c(c1)[C@]1(C(=O)N2)[C@H](C(=O)Nc2nc3ccccc3s2)[C@H]2C(=O)O[C@H](c3ccccc3)[C@H](c3ccccc3)N2[C@@H]1c1ccc(O)cc1 | 0.944 | -0.797 | 0.215 | 1.29 | 0.414 | -0.0445 | -0.0243 | 0.23 | 0.187 | 1.64
C=CCN1C(=O)[C@@]2(CCC(=O)OC(C)(C)C)N=C(c3ccc(OCCCO)cc3)O[C@H]2c2ccccc21 | 1.36 | -2.97 | 0.224 | 1.47 | 0.516 | 0.065 | 0.0048 | -0.226 | 0.144 | 0.916
COC(=O)C1(Cc2ccccc2)C=C2C(=C(C(C)C)C(=O)C2C)CN1 (stereo not given) | -0.549 | -0.735 | -1.41 | 1.09 | 1.54 | 0.152 | 0.109 | 0.593 | 1.73 | -0.473
CCOC(=O)[C@H]1C/C=C/C[C@H](C(=O)OCC)C(=O)O[C@H]2[C@@H](OC)O[C@H](CO)[C@@H](OC(=O)CCc3ccccc3)[C@@H]2OC1=O | -0.431 | -1.85 | -1.59 | -0.381 | 0.367 | -0.184 | -0.0937 | 1.47 | 0.162 | -0.187
C=CC[C@@H](OC(=O)Nc1ccc(OC)cc1)c1ccc(OCCO)cc1 | -1.65 | 1.51 | -1.8 | -1.4 | -0.819 | -0.224 | 0.0723 | -0.364 | -0.326 | -0.809
COc1ccc([Si](C)(C)[C@H]2[C@H](CCn3cc(CCO)nn3)O[C@@]3(C(=O)N(Cc4ccc(N5C(=O)c6cccc7cccc5c67)cc4)c4ccccc43)[C@@H]2C)cc1 | 1.4 | -5.13 | 0.691 | 0.778 | 0.487 | -0.117 | 0.0121 | 0.298 | 0.537 | 1.08
C=CC[C@@]1(C(=O)N2CCCCC2)N=C(c2ccc(OCCCO)cc2)O[C@@H]1c1ccccc1 | 0.305 | -1.91 | 0.106 | 0.506 | -0.185 | 0.141 | -0.0243 | 2.01 | 1.87 | 0.497
CO[C@H]1O[C@H](CO)[C@@H](OC(=O)Nc2ccc(C(F)(F)F)cc2)[C@H](OC(=O)Nc2ccc3c(c2)OCO3)[C@H]1OC(=O)Nc1ccc2c(c1)OCO2 | 1.33 | -2.79 | 0.0746 | 1.84 | -0.367 | 0.0438 | 0.0437 | 0.925 | 2 | 0.648
CCOC(=O)C[C@H]1[C@H](OC(=O)c2ccccc2-c2ccccc2)[C@@H](NC(=O)CC(C)C)c2cc(OCCCO)ccc2N1C(=O)c1ccc2ccccc2n1 | 0.046 | -0.578 | 0.186 | 0.844 | -0.456 | -0.124 | -0.0769 | -0.134 | 0.171 | 0.719
O=C1c2ccccc2[C@](Cc2ccccc2I)(C(=O)NCCN2CCOCC2)[C@H](c2ccc(CO)cc2)N1Cc1ccccc1 | 1.41 | -1.79 | 0.522 | 1.25 | 0.295 | 0.359 | 0.385 | 0.482 | 0.496 | 1.64
COc1ccc(C(O)C2C=CC3C(=O)N(Cc4ccccc4)C(=O)C3N2n2cnnc2)c2ccccc12 (stereo not given) | 1.52 | -0.6 | -1.55 | 0.0664 | -0.269 | -0.12 | -0.195 | 0.657 | 1.2 | -0.438
CCOC(=O)C1=C[C@@H](c2ccccc2)N(S(=O)(=O)c2ccc(C)cc2)[C@H]1c1cccc(Cl)c1 | 0.242 | -1.81 | -0.0476 | 1.64 | 0.999 | 0.027 | -0.0289 | 0.568 | 2.5 | 2.25
[N-]=[N+]=NCc1ccccc1C[C@]1(C(=O)NCC(O)CO)N=C(c2ccc(OCCCO)cc2)O[C@H]1c1ccccc1CN=[N+]=[N-] (stereo not given in full) | 1.47 | -2.88 | -0.353 | 1.42 | 0.786 | 0.115 | 0.541 | 0.721 | 2.41 | 1.21
COc1cc(OC)c(C(O)C2C=CC3C(=O)N(c4ccccc4)C(=O)C3N2Nc2ccc(C#N)cc2)cc1Br (stereo not given) | 1.36 | -0.519 | 0.0166 | 2.19 | 0.992 | 0.471 | 0.196 | 0.81 | 2.18 | 2.42
CCOC(=O)C[C@H]1[C@H](OC(=O)c2ccc(C(=O)c3ccccc3)cc2)[C@@H](NC(=O)c2ccc3ccccc3c2)c2cc(OCCCO)ccc2N1C(=O)c1ccccc1 | 0.974 | -0.617 | 0.317 | 0.988 | 0.602 | -0.0346 | 0.0684 | 0.612 | 0.602 | 1.04
COC(=O)[C@@]1(Cc2ccc(OC)cc2)[C@H]2c3cc(C(=O)N4CCCC4)n(CCc4cc5ccccc5[nH]4)c3C[C@H]2CN1C(=O)c1ccccc1 | 1.41 | -1.85 | -0.239 | 2.44 | 0.913 | 0.239 | -0.19 | 2.21 | 2.4 | 1.21
